# Mtb FBA inh = Mtb fructose-bisphosphate aldolase inhibition; P9WQA3; purified M. tuberculosis FBA, fluorescence read-out; inhibition, % at 1 µM; actives 2.3% (n = 360,000); AID 588726;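 also: 0% = vehicle and 100% = reference inhibitor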
# PrPC surface inh = cell surface PrPC inhibition, primary TR-FRET screen; inhibition, % at 13.8 µM; TR-FRET read-out; actives 0.43% (n = 370,000); P04156; in the data active = inhibition above about 24%; also: 0% = median of the test wells and 100% = reference compound wells
# BJeLR viability = kills HRASV12-expressing BJeLR cells | AID 1554 | BJeLR (HRASV12) viability, CellTiter-Glo ATP luminescence, 48 h | inhibition, % (test concentration not listed) | actives 0.17% (n = 300,000); in the data active = inhibition above about 50%
# RecA splice inh = Mtb RecA intein splicing inhibition; P9WHJ3; cell-free RecA intein splicing, fluorescence; inhibition, % (concentration not given with the values); actives 0.75% (n = 290,000); in the data active = inhibition above about 30%;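 also: 0% = vehicle wells and 100% = reference inhibitor control wells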
# Target sequence (P9WHJ3 whole entry, looked up, canonical isoform): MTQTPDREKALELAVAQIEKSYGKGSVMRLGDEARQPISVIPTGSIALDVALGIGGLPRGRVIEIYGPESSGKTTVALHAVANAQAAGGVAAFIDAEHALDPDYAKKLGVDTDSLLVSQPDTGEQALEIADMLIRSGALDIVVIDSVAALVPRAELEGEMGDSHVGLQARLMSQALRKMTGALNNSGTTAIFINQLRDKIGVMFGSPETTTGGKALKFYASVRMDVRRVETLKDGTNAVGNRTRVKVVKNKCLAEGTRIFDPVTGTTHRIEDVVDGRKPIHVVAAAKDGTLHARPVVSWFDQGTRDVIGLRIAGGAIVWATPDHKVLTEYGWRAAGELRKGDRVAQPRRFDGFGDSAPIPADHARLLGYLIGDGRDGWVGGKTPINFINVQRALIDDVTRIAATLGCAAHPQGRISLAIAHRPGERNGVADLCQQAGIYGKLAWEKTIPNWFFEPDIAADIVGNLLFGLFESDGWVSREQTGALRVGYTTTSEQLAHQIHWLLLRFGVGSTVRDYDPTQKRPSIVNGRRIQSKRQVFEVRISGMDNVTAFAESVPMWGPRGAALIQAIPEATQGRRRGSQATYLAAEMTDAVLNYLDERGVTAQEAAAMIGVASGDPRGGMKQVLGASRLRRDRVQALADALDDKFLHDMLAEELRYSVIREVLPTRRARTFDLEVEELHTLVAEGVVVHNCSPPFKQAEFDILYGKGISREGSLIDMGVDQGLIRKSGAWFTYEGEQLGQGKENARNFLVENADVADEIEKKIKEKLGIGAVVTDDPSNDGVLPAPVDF
# GDH-TPI counter-1 = GDH-TPI coupled enzyme inhibition counter-screen; GDH-TPI coupled enzyme counterscreen, NADH absorbance; inhibition, % at 4.8 µM; actives 1.2% (n = 360,000); in the data active = inhibition above about 30%;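 also: 0% = DMSO wells and 100% = wells lacking the enzyme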
# Mtb FBA confirm = confirmation of M. tuberculosis fructose-bisphosphate aldolase inhibitors | purified M. tuberculosis FBA, fluorescence read-out | AID 651616 | shares compounds with Mtb FBA inh | actives 78% (n = 5,600) | inhibition, % at 1 µM;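 also: 0% = vehicle wells and 100% = reference inhibitor wells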
# GDH-TPI counter-2 = GDH-TPI inhibition counter-screen for FBA inhibitors | shares compounds with Mtb FBA inh | GDH-TPI coupled enzyme counterscreen, fluorescence | inhibition, % at 1 µM | actives 81% (n = 5,600) | AID 652141; in the data active = inhibition above about 10%
# GDH-TPI dose = inhibits GDH-TPI coupling enzymes in dose response | shares compounds with Mtb FBA inh | AID 652145 | IC50, µM | actives 79% (n = 170) | GDH-TPI coupled enzyme assay, fluorescence, artifact counterscreen; call rule not given here
# * hit, by the source's call; / = no result given; + = active, no number. Hits are enriched below; roughly 4.2% of the tested compounds scored in any of these assays. Rule as the data show it, unless noted: active = inhibition above about 27%; inactive = the rest.
SMILES,Mtb FBA inh,PrPC surface inh,BJeLR viability,RecA splice inh,GDH-TPI counter-1,Mtb FBA confirm,GDH-TPI counter-2,others
Cn1c2ccccc2c2c(=O)oc3ccccc3c21,7.6,-3.1,/,/,20.0,/,/,
Fc1cccc2sc(Nc3nc4cc5c(cc4s3)OCO5)nc12,34.9*,2.7,-13.0,0.0,18.6,128.0*,93.0*,
CCOc1ccc(C(=O)N[C@H](C(=O)NC2CCCCC2)C(C)C)cc1,-2.6,-2.8,/,/,-4.4,/,/,
Clc1ccc(-c2nnc(N3CCOCC3)o2)cc1,40.3*,4.4,4.3,-1.2,-4.8,91.9*,56.0*,
Cc1c(C)c2c(OCC(=O)NCC(C)C)cc3c(c2oc1=O)CCC(C)(C)O3,57.4*,0.0,5.2,2.6,-7.3,+,189.5*,
O=C(O)COc1ccccc1-c1nc(-c2ccccc2)c(-c2ccccc2)[nH]1,87.9*,3.3,8.0,6.5,6.4,53.5*,29.5*,
CNC(C)C(=O)NC(C(=O)N1CCCC1C(=O)Nc1cccc2ncccc12)C(C)C (stereo unspecified),/,3.7,/,/,/,/,/,
COc1ccc(CCNC(=O)COc2cc(C)cc3oc(=O)cc(C)c23)cc1OC,5.4,3.6,1.9,-1.6,9.4,/,/,
Cc1cccc(C(=O)Nc2nc3ncccn3c2-c2ccc(F)cc2)c1,/,1.4,/,/,/,/,/,
Cc1cc(N=Cc2c(O)n(-c3ccc4c(c3)OCO4)c(=O)c3ccccc23)ccn1,38.1*,16.7,-10.5,-16.6,6.1,+,+,
Cc1cccc(C)c1C(O)c1ncc(-c2cccc3ccccc23)[nH]1 (stereo unspecified),56.5*,-4.1,/,/,9.3,5.3,-1.1,
COc1ccccc1N1CCN(C(=O)c2cc3c(=O)n4cccc(C)c4nc3s2)CC1,41.4*,-11.1,-0.7,/,14.9,+,180.3*,
CCOC(=O)[C@]12CCCC=C1N(CCCOC)C(=O)[C@@H]2CC(=O)N1CCC(c2ccccc2)CC1,/,-6.8,/,/,/,/,/,
OCCNc1nc2ccccc2nc1NCCO,34.5*,-6.2,-1.1,-0.1,15.9,+,173.0*,
O=c1nc(-c2ccccc2Cl)c2cc(F)ccc2[nH]1,53.1*,-10.0,-1.7,-8.3,5.1,52.6*,46.2*,
Cc1cccc(NC(=O)NN(C(=O)c2ccccc2Cl)C(C)(C)C)c1,/,4.4,/,/,/,/,/,
COCCN(C(=O)c1cccc(N2C(=O)CCC2=O)c1)c1nc(-c2ccc([N+](=O)[O-])cc2)cs1,-1.7,-7.8,-1.7,7.4,9.0,/,/,
N#CCc1ccc(OC[C@@H](O)CN2CCC(C(O)(c3ccccc3)c3ccccc3)CC2)cc1,/,-9.5,/,/,/,/,/,
Cc1cccc(OCC(=O)Nc2ccc3c(C)cc(=O)oc3c2)c1,14.7,10.2,1.2,0.2,15.1,/,/,
CC1(c2ccccc2)NC(=O)N(CC(=O)Nc2ccc3c(c2)OCO3)C1=O (stereo unspecified),4.9,6.5,1.9,0.1,5.6,/,/,
O=C(CCN1C(=O)S/C(=C\C=C\c2ccccc2)C1=O)Nc1ccc(O)cc1,-0.9,-2.2,-3.9,5.7,25.2,/,/,
CCOc1ccc(Cl)cc1CSc1n[nH]c(CC)n1,34.5*,1.7,-0.1,2.1,0.5,4.7,0.3,
Fc1cc(F)c2nc(Nc3nc4cc5c(cc4s3)OCO5)sc2c1,32.4*,8.9,-20.9,-0.2,10.6,84.4*,66.1*,
COc1ccccc1-c1cc2nc(-c3ccccc3)cc(N3CCN(C(=O)c4ccco4)CC3)n2n1,48.5*,8.8,/,/,6.2,53.6*,43.0*,
O=C(CSc1nnc(-c2ccco2)n1-c1ccc(Cl)cc1)Nc1ccc(S(=O)(=O)Nc2nccs2)cc1,/,11.8,/,/,/,/,/,
O=C(CCC1CCCN(C(=O)C2=CCCC2)C1)N1CCN(c2ccccn2)CC1 (stereo unspecified),40.8*,-1.7,0.4,2.8,5.4,0.6,-2.9,
C=CCNC(=S)N/N=C/c1ccc(-c2ccc(OC)cc2)o1,29.3*,10.2,9.3,3.0,14.4,-5.6,-5.5,
COc1ccc(/C=C2\SC(=O)N(CCNC(=O)Cn3cnnn3)C2=O)cc1,-1.8,/,16.1,6.3,22.3,/,/,
COc1ccc2nc(C)cc(C(=O)O)c2c1,78.7*,-2.6,0.9,1.7,9.6,11.4,-7.0,GDH-TPI dose=2.33*
